Bioassay records from PubChem.
aSyn rescue = inhibitors of alpha-synuclein toxicity in yeast; hit rate 0.14% among 370,000; Yeast expressing alpha-synuclein, growth rescue, BacTiter-Glo, 24 h; AID 652106; Potency, µM (doses to about 46.1 µM), for the others: top-dose growth rescue (activation), usual class: activators; further: % of control where 0% means no effect; nearly all actives have a fitted effect of over 65% in size
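Readout is rescue of growth in alpha-synuclein-expressing yeast, so inhibitors of toxicity appear as activators. Growth after 24 hr at 30 deg C in galactose medium is quantified by luminescence.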
TDP-43 yeast inh = TDP-43 toxicity inhibition in yeast. Potency, µM (doses to about 46.1 µM), for inactives: at the top dose growth rescue (activation), hits mostly activators. AID 652104. hit rate 1.8% among 410,000. TDP-43 expressing yeast growth rescue, BacTiter-Glo, 24 h; further: % of control where 0% means no effect; nearly all actives have a fitted effect of over 50% in size
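In this qHTS, compounds that restore growth of yeast expressing TDP-43 appear as activators. Cells (OD600=0.02, galactose medium, raffinose-pregrown) are incubated with compound 24 hr at 30 deg C and growth is quantified by BacTiter-Glo.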
MBNL1-CUG inh = MBNL1-poly(CUG) RNA binding inhibition. TR-FRET MBNL1-His/biotin-(CUG)12 binding, 665/545 ratio. Potency, µM (top dose mostly 57.5 µM), inactives show at the highest dose activity change, negative = inhibition, hits mostly inhibitors. hit rate 0.036% among 280,000. AID 2675; active means well fitted inhibition curve with a large enough effect in the signal ratio, with a control signal flat, not every such curve was filed as active; inconclusive means small, poorly fitted or top-dose-only effect, or effect the other way, or a change in a side signal; inactive means no such curve, though single readings can be large or run the other way; the % refers to the signal ratio; further: on the % scale 0 is the no-effect control and ±100 the full control effect
Target sequence (Q9NR56 whole entry, looked up): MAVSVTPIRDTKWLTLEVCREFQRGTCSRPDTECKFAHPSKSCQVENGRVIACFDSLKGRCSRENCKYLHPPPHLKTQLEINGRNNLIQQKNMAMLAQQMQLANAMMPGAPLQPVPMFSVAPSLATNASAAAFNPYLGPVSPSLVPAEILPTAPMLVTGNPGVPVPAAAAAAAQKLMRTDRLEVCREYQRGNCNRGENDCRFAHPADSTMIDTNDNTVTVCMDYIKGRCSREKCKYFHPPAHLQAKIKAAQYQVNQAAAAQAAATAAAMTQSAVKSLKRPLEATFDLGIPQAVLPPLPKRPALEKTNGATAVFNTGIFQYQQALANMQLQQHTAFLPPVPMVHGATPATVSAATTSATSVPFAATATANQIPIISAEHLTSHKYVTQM
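Compounds (final 92 nM to 58 uM) are added to His-tagged MBNL1 and biotin-(CUG)12, then terbium anti-His antibody and streptavidin-XL665 (5 nM final). After 60 min at room temperature, the 665/545 nm ratio is read.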
GRP78 ERSR act = induces the endoplasmic reticulum stress response in human glioma cells; U87-MG GRP78 promoter luciferase reporter, 16 h; Potency, µM, inactives show at the highest dose activation, most hits filed as activators; hit rate 0.02% among 420,000; further: series mostly up to about 76 µM; % of control where 0% means no effect; nearly all actives have a fitted effect of over 35% in size
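Stably transfected U87-MG human glioma cells carrying a GRP78-based luminescent sensor were seeded at 1000 cells/well, pin-dosed with compounds and incubated 16 h. Luciferase reagent was then added, and end-point luminescence was read after 10 min at room temperature.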
FUS yeast rescue = suppressors of FUS proteinopathy in yeast | hit rate 0.24% among 390,000 | S. cerevisiae FUS-expressing, growth rescue, OD600, 24 h | Potency, µM (highest dose often 76.6 µM), usual class: activators;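 further: plate controls were DMSO vehicle for no effect and reference control for full effect; nearly all actives have a fitted effect of over 55% in size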
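Galactose (2%) drives FUS expression in yeast precultured in raffinose; seeding density OD 0.005. Test compounds incubated 24hr at 30C and 99% humidity before absorbance at 600 nm was measured.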
Abeta yeast res = A-beta toxicity reversal in yeast. Potency, µM (series often up to 46.1 µM), usual class: activators. hit rate 0.063% among 410,000. yeast expressing A-beta42, growth rescue, OD600, 48 h; response scale: 0% DMSO, 100% iron-clioquinol control; further: nearly all actives have a fitted effect of over 55% in size
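Yeast A-beta toxicity model in growth medium with pinned compounds, 48 h at 30 C; growth read as absorbance at 600 nm. Normalized to FeCl3/clioquinol equimolar mix (positive) and DMSO (negative).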
Numbers without * were called inactive; i = inactive; ? = inconclusive; / = no result shown. A selection: hits, their analogues and other compounds. The true share with any hit is near 2%. Unless noted, the call rests on the fitted dose curve; in most records, active means well fitted curve in the direction sought with a large enough effect; inconclusive means small, poorly fitted or top-dose-only effect, or another doubt; inactive means no such curve, though single readings can be large; an effect the other way counts as inactive or inconclusive. Potency means the concentration at half of the fitted maximal effect.

SMILES	aSyn rescue	TDP-43 yeast inh	MBNL1-CUG inh	GRP78 ERSR act	FUS yeast rescue	Abeta yeast res
CCN1CCCCC(NC(=O)COCc2ccccc2)C1=O (configuration not stated)	/	/	/	/	i	/
Cc1cccc(-n2ccnc2SCC(=O)Nc2ccc3c(c2)OCO3)c1	10.3%	20µM*	/	-3.6%	i	i
OC(c1ccc(F)cc1)c1nc(-c2cc3ccccc3o2)cs1 (configuration not stated)	?	25.1µM*	/	4.7%	i	?
CN(C)c1cccc2c1c(NC(=O)Nc1ccc(Cl)cc1Cl)nn2C	-0.9%	5.2%	3.7%	-0.2%	i	i
CC1(C2CCN(Cc3c[nH]c4ccccc34)CC2)NC(=O)N(CCN2CCOCC2)C1=O (configuration not stated)	/	/	/	-0.6%	/	/
CC1C(=O)N(Cc2cn(CCC3OCCO3)nn2)CCS(=O)(=O)N1Cc1ccc(-c2ccc(Cl)cc2)cc1 (configuration not stated)	1.0%	28.2µM*	/	4.6%	?	i
COc1ccc(N2CCN(CCCNC(=O)CCc3ccc(F)cc3)CC2)cc1	/	/	/	/	i	/
O=C(O)c1cccc(-c2csc(C(O)c3ccc(F)cc3)n2)c1 (configuration not stated)	0.9%	10.6%	/	-11.6%	i	i
COc1ccc(Nc2c3c(nc4nncn24)CCC3)cc1Cl	/	21.7%	/	-3.3%	i	i
CCOc1ccc(OCCC(=O)OCC(=O)N2CCN(S(=O)(=O)c3ccc(Cl)cc3)CC2)cc1	10.0%	12.6µM*	-3.8%	12.7%	i	i
N=c1c2c(ccn1Cc1ccccc1)Oc1ccc3ccccc3c1C2c1ccccc1 (configuration not stated)	/	/	/	/	14.1µM*	/
CCn1c(C)c(C)c2cc(C(=O)N3CCN(c4ccccc4)CC3)ccc21	20.5%	22.4µM*	-1.2%	1.8%	?	i
CCOC(=O)c1cnc2ccc(OCC)cc2c1Nc1ccc(OCc2ccccc2Cl)cc1	/	-4.1%	/	-6.9%	i	i
O=C(Nc1nc(-c2ccccn2)cs1)c1ncc(Cl)c(Cl)c1Cl	7.94µM*	3.55µM*	39.7%	6.0%	i	i
COC(=O)c1sccc1-c1ccc(C(=O)Nc2ccccc2)o1	9.9%	12.6µM*	24.2%	7.4%	i	i
O=C(/C=C/c1ccnc2ccccc12)c1cccs1	1.8%	3.55µM*	5.8%	-16.3%	i	i
O=C(Nc1ncc2c(n1)-c1ccccc1CC2)c1cccs1	-12.3%	?	-8.1%	6.1%	i	i
COc1ccc(S(=O)(=O)n2nc(-c3ccco3)nc2NCc2ccc(N(C)C)cc2)cc1	/	9.1%	/	0.8%	31.6µM*	i
